Source: PubChem (several laboratories)
This is a sample that favours compounds with a hit; in the whole collection about 4.6% have one here.
TIM10 inh: inhibits growth of TIM10 yeast strain; inhibition, % at 10 µM; 330,000 tested, 1.4% active; S. cerevisiae TIM10 strain growth, BacTiter-Glo luminescence, 24 h; AID 463195;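 active = inhibition of 40% or more at the single tested concentration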;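 note: wild-type TIM10 isogenic control strain grown at permissive 25 °C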
tim10-1 inh: growth inhibitors of tim10-1 mutant yeast; AID 463190; S. cerevisiae tim10-1 ts strain growth, BacTiter-Glo, 24 h; inhibition, % at 20 µM; 330,000 tested, 2.2% active;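 active = inhibition of at least 40%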;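 note: mutant grown at 25 °C; 0% = DMSO wells with yeast and 100% = wells holding no yeast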
tim23-1 inh: growth inhibitors of tim23-1 mutant yeast; 330,000 tested, 1.3% active; inhibition, % at 20 µM; S. cerevisiae tim23-1 growth, BacTiter-Glo luminescence, 24 h;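 active = growth inhibition of the mutant yeast at or above 50%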;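 note: temperature-sensitive mutant grown at 25 °C; plate controls were DMSO-treated mutant yeast for no effect and medium wells lacking yeast for full effect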
SKKanGAS inh: blocks kanamycin growth of S. pyogenes SKKanGAS strain | 300,000 tested, 1.3% active | AID 1662 | inhibition, % at 7.5 µM | BacTiter-Glo, 6 h;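 active = mean replicate score, as percent of positive control median, at least 50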;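 note: strain carries kanamycin resistance gene driven by streptokinase promoter and grows in 40 µg/ml kanamycin; loss of luminescence reflects streptokinase promoter inhibition or plain growth inhibition; 0% = median of DMSO wells and 100% = positive control at its reference dose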
PfHsp90 set2: reduces growth (ATP signal) of yeast expressing P. falciparum Hsp90; S. cerevisiae expressing PfHsp90, BacTiter-Glo ATP, 48 h; yeast lacking PDR1 and PDR3 efflux regulators; inhibition, % at 9.4 µM; 310,000 tested, 0.32% active; AID 504621;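 active = every replicate shows inhibition above about 80%, whatever the replicate mean, limit read from the data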;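 note: 0% = DMSO neutral controls and 100% = 20 µM radicicol positive controls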
NALP3 yeast inh: blocks the NALP3 inflammasome reconstituted in yeast; Yeast reconstituted NLRP3/ASC/caspase-1, beta-gal luminescence, 24 h; inhibition, % at 10 µM; 330,000 tested, 0.39% active; AID 2825;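 active = inhibition of 50% or more; inactive = inhibition below 50%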;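 note: plate controls were induced DMSO wells for no effect and uninduced yeast grown without galactose for full effect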
The depositor's hits bear a star; · = no result shown; + = active, no number.

SMILES	TIM10 inh	tim10-1 inh	tim23-1 inh	SKKanGAS inh	PfHsp90 set2	NALP3 yeast inh
COc1ccc(-c2cc(C(F)(F)F)c3c(n2)sc2c(O)cc(=O)[nH]c23)c(OC)c1	10.8	13.8	1.5	55.1*	10.2	16.2
COc1ccc(CCN(C)C2CCCN(C(=O)c3sccc3C)C2)cc1OC (centres undefined)	-5.1	0.0	8.0	-1.5	-16.7	14.7
COc1cccc(-c2cc(C(F)(F)F)nc(N3CCCCC3)n2)c1	-14.1	4.7	-4.3	57.5*	·	6.2
Cc1cc(Cl)n2nc(C)c(-c3ccc(Cl)cc3)c2n1	13.5	34.8	25.1	·	2.4	6.0
CCCCN(C)S(=O)(=O)c1ccc(C(=O)Nc2nnc(-c3cccs3)o2)cc1	0.7	15.8	5.0	101.5*	·	11.3
O=C(Nc1ccc(Br)cc1)c1cccc(-n2cnnn2)c1	17.8	-15.2	2.7	-4.5	5.4	11.4
Fc1cccc(NC(=S)Nc2cccc3ccccc23)c1	21.9	30.2	20.5	8.9	12.0	19.6
Cn1c(=O)c2c(SCc3cccnc3)nc(CC(C)(C)C)nc2n(C)c1=O	-10.7	23.2	47.8	-2.4	-26.8	7.1
O=C(CC1CC2CCC1C2)Nc1nc(-c2ccccn2)cs1 (centres undefined)	29.8	25.9	40.9	76.2*	-32.8	35.0
Cc1cc(OCC(=O)NNC(=O)CCc2ccccc2)ccc1Br	-17.0	0.5	-14.7	-0.1	-20.2	12.1
O=C(N/N=C\c1cc(Cl)ccc1O)c1ccc(S(=O)(=O)N2CCCCC2)cc1	34.6	34.3	29.8	120.6*	4.7	13.3
O=C(/C=C/c1cccc([N+](=O)[O-])c1)NCc1ccc2c(c1)OCO2	-15.1	-5.2	13.5	3.7	-46.3	23.7
O=S(=O)(O)c1nc2ccccc2n1Cc1cccc2ccccc12	7.2	12.7	3.5	20.5	·	-8.3
COC(=O)CSc1nc2ccccc2o1	-2.7	-13.4	17.9	11.6	-4.8	13.2
COc1cccc(/C=N/NC(=O)c2cc3c(OC)ccc(OC)c3[nH]2)c1O	21.5	1.4	29.0	106.5*	-5.5	10.0
Cn1c(Oc2ccccc2NCc2cc(Br)ccc2O)cc(=O)n(C)c1=O	3.2	17.8	23.2	58.7*	0.4	9.4
CN(/N=C/c1ccc(Cl)cc1Cl)c1ncc(Cl)cc1C(F)(F)F	-21.7	-13.3	-24.1	76.5*	-0.5	13.7
Cc1cc(C)n2nc(C(=O)N/N=C/c3ccco3)nc2n1	-4.0	-5.4	21.6	-3.7	6.2	3.0
C/C(=N/NC(=O)c1ccc(C)s1)c1ccncc1	-4.0	-18.3	3.1	10.1	3.4	12.2
O=C1C(=O)N(CCCN2CCOCC2)C(c2ccc(Cl)cc2)/C1=C(\O)c1ccc2c(c1)OCCO2 (centres undefined)	-10.8	5.0	0.2	1.1	-2.9	4.3
CCN(Cc1ccccc1)S(=O)(=O)c1ccc(C(=O)Nc2nnc(-c3ccccc3OC)o2)cc1	0.7	32.8	12.7	93.6*	-54.1	6.0
CNc1nnc(SCC(=O)N2c3ccccc3NC(=O)CC2C)s1 (centres undefined)	3.0	-12.7	-18.4	·	-3.0	3.8
CCCCN(CC)S(=O)(=O)c1ccc(C(=O)Nc2nnc(-c3ccccc3Cl)o2)cc1	35.6	21.2	0.5	99.1*	-45.4	-2.4
CCOC(=O)N1CCC(NC(=O)c2cc3c(=O)[nH]c4ccccc4c3n2C)CC1	11.8	-0.2	5.1	-10.9	1.5	23.4
FC(F)(F)c1cc(-c2ccccc2)nc(N2CCCCCC2)n1	-10.9	-7.8	5.7	86.2*	-18.7	12.6
SMILES	TIM10 inh	tim10-1 inh	tim23-1 inh	SKKanGAS inh	PfHsp90 set2	NALP3 yeast inh
Cc1cccc(CN2CCSc3sccc3C2=O)c1	-11.1	10.4	14.8	5.1	-4.0	37.7
C/C(=N\Nc1cc(-c2ccccc2)nc(-c2ccccc2)n1)c1ccc(O)c(C)c1	12.7	20.3	22.0	97.9*	11.0	15.9
O=C(Nc1nc(-c2ccccn2)cs1)c1cccc(-n2cnnn2)c1	13.0	17.2	-4.0	53.3*	-10.1	-9.7
CC(C)OC(=O)CSc1nnc(-c2cnccn2)n1Cc1ccco1	8.6	9.4	11.1	-11.0	22.5	5.7
COc1cccc(-n2c(C)cc(/C=C3/C(=N)N4C(=NC3=O)SN=C4S(C)(=O)=O)c2C)c1	31.0	14.0	21.7	68.5*	0.4	-3.4
COc1cc(/C=C/C(=O)O)cc(S(=O)(=O)NCCCC(=O)O)c1OC	11.5	-0.1	-0.8	3.2	-4.4	8.3
CCCn1nnnc1NC(=O)c1ccc2ccccc2c1	6.9	1.8	-74.3	89.8*	-51.8	15.4
C#CCNC(=O)C1=C[C@@H](c2ccc(C#C)cc2)C[C@@H](OCc2ccc(CO)cc2)O1	3.7	13.6	21.3	3.6	-5.8	-1.0
CSc1ccccc1NC(=O)CN(C)C(=O)C(C)SCc1nc2sc(C)c(C)c2c(=O)[nH]1 (centres undefined)	·	·	·	·	-3.5	·
COc1ccc2nc(N3C(=O)/C(=C/c4ccccc4)NC3=S)sc2c1	7.7	5.3	1.0	92.4*	-33.1	4.2
COc1cnc(-c2ccccn2)nc1Oc1ccccc1Cl	-0.7	13.7	-4.1	70.6*	14.2	-13.7
CCCOc1ccc(/C(O)=C2/C(=O)C(=O)N(c3ccccn3)C2c2ccc(OC)cc2)cc1C (centres undefined)	9.2	30.2	28.5	50.0*	9.6	37.8
COc1ccc(C2C(C(=O)c3ccccc3)=C(C)Nc3nc4ccccc4n32)c(OC)c1 (centres undefined)	-0.7	-3.8	-15.5	88.7*	2.4	-5.2
COc1ccc(-n2c(=O)c3c4c(sc3n3c(=S)[nH]nc23)CCC4)cc1	-4.6	5.7	-5.4	65.0*	2.1	2.4
COc1ccc2nc(N3C(=O)CC(Cc4cc(C)cc(C)c4)C3=O)sc2c1 (centres undefined)	18.3	20.0	26.4	18.2	-14.2	13.1
CC(=O)Oc1ccc(C2=Cc3ccc(OC(C)=O)cc3OC2C)cc1 (centres undefined)	·	·	·	·	-25.7	·
O=C(CCNc1ccccc1)c1cccc([N+](=O)[O-])c1	13.2	24.2	19.1	-3.8	3.6	7.0
COc1ccc(/C=C2\SC(=S)N(CCCC(=O)N3CCN(C)CC3)C2=O)cc1OC	·	·	·	·	29.6	·
